According to the supplement of paper PMC4466140:

B1: unnamed (peptide)
chain: VQQDSLPKLPFRSWG
B2: unnamed (peptide)
chain: TSIEIPKRSPLRFTS

Target: SpBzz1-D2
Experiment: SPOT peptide array binding signal intensity (averaged, normalized) (arbitrary units (background-subtracted, floor 0; scale differs between SH3 domains)); higher = stronger binding of the SH3 domain to the peptide
Procedure, shortened: (§1)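 The binding signal is the normalized, background-subtracted spot intensity averaged over replicates; its arbitrary units differ between domains. It was obtained by incubating 10 μg/ml GST-fused SH3 domains from four yeast species overnight at 4°C in TBS-based blocking buffer on cellulose membranes with synthetic 15-mer peptides, cysteines replaced by serines, then detecting with anti-GST antibody, HRP anti-mouse secondary and luminol.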

Row | Binder | SPOT peptide array binding signal intensity
1 | B1 | 1

Target: SpCyk3
Experiment: as above
Procedure, shortened: as §1

Row | Binder | SPOT peptide array binding signal intensity
2 | B1 | 15.5

Target: SpHof1
Experiment: as above
Procedure, shortened: as §1

Row | Binder | SPOT peptide array binding signal intensity
3 | B1 | 11.2

Target: SpHof1-2
Experiment: as above
Procedure, shortened: as §1

Row | Binder | SPOT peptide array binding signal intensity
4 | B1 | 258

Target: SpHof1-3
Experiment: as above
Procedure, shortened: as §1

Row | Binder | SPOT peptide array binding signal intensity
5 | B1 | 865

Target: SpHse1
Experiment: as above
Procedure, shortened: as §1

Row | Binder | SPOT peptide array binding signal intensity
6 | B1 | 77.5

Target: SpLsb1
Experiment: as above
Procedure, shortened: as §1

Row | Binder | SPOT peptide array binding signal intensity
7 | B1 | 3.5

Target: SpLsb4
Experiment: as above
Procedure, shortened: as §1

Row | Binder | SPOT peptide array binding signal intensity
8 | B1 | 6040

Target: SpMyo1
Experiment: as above
Procedure, shortened: as §1

Row | Binder | SPOT peptide array binding signal intensity
9 | B1 | ≤ 0

Target: SpNbp2
Experiment: as above
Procedure, shortened: as §1

Row | Binder | SPOT peptide array binding signal intensity
10 | B1 | 1

Target: SpPex13
Experiment: as above
Procedure, shortened: as §1

Row | Binder | SPOT peptide array binding signal intensity
11 | B1 | 5

Target: SpRvs167
Experiment: as above
Procedure, shortened: as §1

Row | Binder | SPOT peptide array binding signal intensity
12 | B1 | 2610

Target: SpSla1-D1-D2
Experiment: as above
Procedure, shortened: as §1

Row | Binder | SPOT peptide array binding signal intensity
13 | B1 | 3.5

Target: SpSla1-D3
Experiment: as above
Procedure, shortened: as §1

Row | Binder | SPOT peptide array binding signal intensity
14 | B1 | ≤ 0

Target: AgAbp1
Experiment: as above
Procedure, shortened: as §1

Row | Binder | SPOT peptide array binding signal intensity
15 | B2 | 9

Target: AgBbc1
Experiment: as above
Procedure, shortened: as §1

Row | Binder | SPOT peptide array binding signal intensity
16 | B2 | 41.5

Target: AgBem1-D1
Experiment: as above
Procedure, shortened: as §1

Row | Binder | SPOT peptide array binding signal intensity
17 | B2 | 9

Target: AgBzz1-D1
Experiment: as above
Procedure, shortened: as §1

Row | Binder | SPOT peptide array binding signal intensity
18 | B2 | 27

Target: AgBzz1-D2
Experiment: as above
Procedure, shortened: as §1

Row | Binder | SPOT peptide array binding signal intensity
19 | B2 | 16

Target: AgCyk3
Experiment: as above
Procedure, shortened: as §1

Row | Binder | SPOT peptide array binding signal intensity
20 | B2 | 1.5

Target: AgFus1
Experiment: as above
Procedure, shortened: as §1

Row | Binder | SPOT peptide array binding signal intensity
21 | B2 | ≤ 0

Target: AgHof1
Experiment: as above
Procedure, shortened: as §1

Row | Binder | SPOT peptide array binding signal intensity
22 | B2 | 6.5

Target: AgHse1
Experiment: as above
Procedure, shortened: as §1

Row | Binder | SPOT peptide array binding signal intensity
23 | B2 | ≤ 0

Target: AgLsb1
Experiment: as above
Procedure, shortened: as §1

Row | Binder | SPOT peptide array binding signal intensity
24 | B2 | ≤ 0

Target: AgLsb4
Experiment: as above
Procedure, shortened: as §1

Row | Binder | SPOT peptide array binding signal intensity
25 | B2 | 16.5

Target: AgMyo5
Experiment: as above
Procedure, shortened: as §1

Row | Binder | SPOT peptide array binding signal intensity
26 | B2 | 2

Target: AgNbp2
Experiment: as above
Procedure, shortened: as §1

Row | Binder | SPOT peptide array binding signal intensity
27 | B2 | 10.5

Target: AgRvs167
Experiment: as above
Procedure, shortened: as §1

Row | Binder | SPOT peptide array binding signal intensity
28 | B2 | 2.33

Target: AgSho1
Experiment: as above
Procedure, shortened: as §1

Row | Binder | SPOT peptide array binding signal intensity
29 | B2 | ≤ 0

Target: AgSla1-D1-D2
Experiment: as above
Procedure, shortened: as §1

Row | Binder | SPOT peptide array binding signal intensity
30 | B2 | ≤ 0

Target: AgSla1-D3
Experiment: as above
Procedure, shortened: as §1

Row | Binder | SPOT peptide array binding signal intensity
31 | B2 | ≤ 0

Target: CaAbp1-D1
Experiment: as above
Procedure, shortened: as §1

Row | Binder | SPOT peptide array binding signal intensity
32 | B2 | 272

Target: CaAbp1-D2
Experiment: as above
Procedure, shortened: as §1

Row | Binder | SPOT peptide array binding signal intensity
33 | B2 | 81

Target: CaBbc1
Experiment: as above
Procedure, shortened: as §1

Row | Binder | SPOT peptide array binding signal intensity
34 | B2 | 484

Target: CaBem1-D1
Experiment: as above
Procedure, shortened: as §1

Row | Binder | SPOT peptide array binding signal intensity
35 | B2 | 12

Target: CaBzz1-D1
Experiment: as above
Procedure, shortened: as §1

Row | Binder | SPOT peptide array binding signal intensity
36 | B2 | 41

Target: CaBzz1-D2
Experiment: as above
Procedure, shortened: as §1

Row | Binder | SPOT peptide array binding signal intensity
37 | B2 | 20

Target: CaCyk3
Experiment: as above
Procedure, shortened: as §1

Row | Binder | SPOT peptide array binding signal intensity
38 | B2 | 58.5

Target: CaFus1
Experiment: as above
Procedure, shortened: as §1

Row | Binder | SPOT peptide array binding signal intensity
39 | B2 | 42

Target: CaHof1
Experiment: as above
Procedure, shortened: as §1

Row | Binder | SPOT peptide array binding signal intensity
40 | B2 | ≤ 0

Target: CaHse1
Experiment: as above
Procedure, shortened: as §1

Row | Binder | SPOT peptide array binding signal intensity
41 | B2 | ≤ 0

Target: CaLsb1
Experiment: as above
Procedure, shortened: as §1

Row | Binder | SPOT peptide array binding signal intensity
42 | B2 | ≤ 0

Target: CaLsb4
Experiment: as above
Procedure, shortened: as §1

Row | Binder | SPOT peptide array binding signal intensity
43 | B2 | 27

Target: CaMyo5
Experiment: as above
Procedure, shortened: as §1

Row | Binder | SPOT peptide array binding signal intensity
44 | B2 | 3
